Holding throughout (assay): DAPPL (digital affinity profiling via proximity ligation, sequencing); 10 mM Tris-HCl pH 7.5, 50 mM NaCl, 1 mM DTT, 4% glycerol, room temperature, 30 min; GST-TFs on glutathione beads, 16-mer random dsDNA library, 0.1% formaldehyde crosslink after washing; high values mean tight binding
The target in one experiment is T1, FLI1 (Homo sapiens, UniProt Q01543 1-452).
T1 sequence: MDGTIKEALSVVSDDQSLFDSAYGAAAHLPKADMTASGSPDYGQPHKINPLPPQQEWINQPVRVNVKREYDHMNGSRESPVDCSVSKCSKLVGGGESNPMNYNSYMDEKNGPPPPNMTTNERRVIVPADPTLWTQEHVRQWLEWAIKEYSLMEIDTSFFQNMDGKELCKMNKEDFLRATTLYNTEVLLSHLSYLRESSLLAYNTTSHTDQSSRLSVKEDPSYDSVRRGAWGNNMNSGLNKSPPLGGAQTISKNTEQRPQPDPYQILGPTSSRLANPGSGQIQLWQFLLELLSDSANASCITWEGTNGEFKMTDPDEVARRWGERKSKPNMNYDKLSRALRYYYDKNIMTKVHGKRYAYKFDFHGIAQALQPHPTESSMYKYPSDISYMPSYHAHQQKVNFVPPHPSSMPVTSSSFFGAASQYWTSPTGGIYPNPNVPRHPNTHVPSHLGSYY
The following applies: protein: recombinant; tags: N-terminal GST; dsDNA, one strand shown. The method in brief:
(§1)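 The binding signal reported is, for every hexamer, its read frequency for a factor over its read frequency for the tag-only sample. Reads came from pools of yeast-expressed, GST-fused human transcription factors on glutathione beads, barcoded with DNA and mixed with that sample, which were incubated with 200 nmole of a random double-stranded 16-mer DNA library in Tris/NaCl/DTT/glycerol buffer at room temperature for 30 min. After washing, the pools were crosslinked with 0.1% formaldehyde, proximity-ligated with BsaI/T4 ligase for 1 h at 37 °C, PCR-amplified and sequenced on an Illumina NextSeq500.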

The next experiment deals with T2, ELK1 (Homo sapiens, UniProt P19419 1-428).
T2 sequence: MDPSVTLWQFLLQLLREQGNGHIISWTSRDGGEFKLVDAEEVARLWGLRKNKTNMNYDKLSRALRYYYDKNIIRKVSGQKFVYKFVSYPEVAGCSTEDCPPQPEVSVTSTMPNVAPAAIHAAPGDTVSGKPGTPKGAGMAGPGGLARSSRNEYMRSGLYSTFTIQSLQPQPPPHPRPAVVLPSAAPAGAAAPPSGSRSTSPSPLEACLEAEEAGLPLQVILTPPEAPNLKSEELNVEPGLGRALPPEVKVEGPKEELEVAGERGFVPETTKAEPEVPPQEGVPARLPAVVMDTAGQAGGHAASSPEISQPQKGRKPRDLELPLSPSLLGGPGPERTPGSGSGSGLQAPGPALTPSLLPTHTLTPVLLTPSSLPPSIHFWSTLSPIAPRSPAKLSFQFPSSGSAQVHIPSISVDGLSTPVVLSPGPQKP
The following applies: protein: recombinant; tags: N-terminal GST; dsDNA, one strand shown. The method in brief: as §1

Another experiment has as its target T3, GABPA (Homo sapiens, UniProt Q06546 1-454).
T3 sequence: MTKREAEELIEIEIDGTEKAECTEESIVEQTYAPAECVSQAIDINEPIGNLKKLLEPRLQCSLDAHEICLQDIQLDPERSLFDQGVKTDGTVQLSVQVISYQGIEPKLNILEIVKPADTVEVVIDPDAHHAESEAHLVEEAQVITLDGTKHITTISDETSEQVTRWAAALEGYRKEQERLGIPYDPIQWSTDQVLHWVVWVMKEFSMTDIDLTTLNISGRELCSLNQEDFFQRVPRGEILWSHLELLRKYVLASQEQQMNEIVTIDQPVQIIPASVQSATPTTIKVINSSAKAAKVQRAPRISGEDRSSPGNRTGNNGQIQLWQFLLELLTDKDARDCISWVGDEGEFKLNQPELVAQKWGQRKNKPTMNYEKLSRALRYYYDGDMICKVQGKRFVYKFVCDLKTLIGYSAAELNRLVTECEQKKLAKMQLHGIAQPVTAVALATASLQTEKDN
The conditions noted are these: protein: recombinant; tags: N-terminal GST; dsDNA, one strand shown. An outline of the steps:
as §1

For another experiment, the target named is T4, ERG (Homo sapiens, UniProt P11308 1-479).
T4 sequence: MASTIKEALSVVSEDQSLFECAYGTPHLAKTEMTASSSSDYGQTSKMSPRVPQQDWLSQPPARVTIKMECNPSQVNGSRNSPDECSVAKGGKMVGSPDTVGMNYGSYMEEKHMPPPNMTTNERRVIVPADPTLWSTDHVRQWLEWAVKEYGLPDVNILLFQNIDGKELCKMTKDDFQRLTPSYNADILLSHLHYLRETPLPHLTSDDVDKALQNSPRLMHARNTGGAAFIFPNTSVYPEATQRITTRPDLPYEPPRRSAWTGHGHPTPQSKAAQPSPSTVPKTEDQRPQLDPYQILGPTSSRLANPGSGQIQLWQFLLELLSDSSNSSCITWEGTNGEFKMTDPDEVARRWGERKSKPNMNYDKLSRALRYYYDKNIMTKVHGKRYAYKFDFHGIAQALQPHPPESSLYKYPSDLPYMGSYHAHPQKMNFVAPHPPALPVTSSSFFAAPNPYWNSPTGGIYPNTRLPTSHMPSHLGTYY
The following applies: protein: recombinant; tags: N-terminal GST; dsDNA, one strand shown. The method in brief:
as §1

The next experiment addresses ELF1 (Homo sapiens, UniProt P32519 1-619). The conditions noted are these: protein: recombinant; tags: N-terminal GST; dsDNA, one strand shown. An outline of the steps: as §1
Another experiment concerns the target T5, EHF (Homo sapiens, UniProt Q9NZC4 1-300).
T5 sequence: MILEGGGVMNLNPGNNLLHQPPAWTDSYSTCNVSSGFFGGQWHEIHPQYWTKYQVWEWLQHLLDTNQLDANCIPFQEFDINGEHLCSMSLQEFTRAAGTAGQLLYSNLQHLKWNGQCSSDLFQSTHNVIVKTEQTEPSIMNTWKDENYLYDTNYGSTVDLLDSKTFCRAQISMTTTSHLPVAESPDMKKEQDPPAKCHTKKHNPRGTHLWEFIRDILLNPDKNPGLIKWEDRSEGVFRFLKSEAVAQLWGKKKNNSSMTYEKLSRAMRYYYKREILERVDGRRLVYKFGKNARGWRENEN
The conditions noted are these: protein: recombinant; tags: N-terminal GST; dsDNA, one strand shown. An outline of the steps: as §1

In a further experiment the target is SPI1 (Homo sapiens, UniProt P17947 1-270). The conditions noted are these: protein: recombinant; tags: N-terminal GST; dsDNA, one strand shown. The method in brief:
as §1

The target in another experiment is SPIB (Homo sapiens, UniProt Q01892 1-262). The following applies: protein: recombinant; tags: N-terminal GST; dsDNA, one strand shown. An outline of the steps: as §1
SPIB, sequence (Q01892 whole entry): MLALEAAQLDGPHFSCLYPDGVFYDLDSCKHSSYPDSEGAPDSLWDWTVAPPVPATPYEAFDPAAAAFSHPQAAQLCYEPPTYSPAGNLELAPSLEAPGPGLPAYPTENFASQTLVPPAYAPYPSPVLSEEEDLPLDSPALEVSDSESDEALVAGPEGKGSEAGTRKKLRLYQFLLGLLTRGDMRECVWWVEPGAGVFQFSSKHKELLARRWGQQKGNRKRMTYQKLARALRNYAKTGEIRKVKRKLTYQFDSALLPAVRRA
The next experiment deals with T6, ELK3 (Homo sapiens, UniProt P41970 1-407).
T6 sequence: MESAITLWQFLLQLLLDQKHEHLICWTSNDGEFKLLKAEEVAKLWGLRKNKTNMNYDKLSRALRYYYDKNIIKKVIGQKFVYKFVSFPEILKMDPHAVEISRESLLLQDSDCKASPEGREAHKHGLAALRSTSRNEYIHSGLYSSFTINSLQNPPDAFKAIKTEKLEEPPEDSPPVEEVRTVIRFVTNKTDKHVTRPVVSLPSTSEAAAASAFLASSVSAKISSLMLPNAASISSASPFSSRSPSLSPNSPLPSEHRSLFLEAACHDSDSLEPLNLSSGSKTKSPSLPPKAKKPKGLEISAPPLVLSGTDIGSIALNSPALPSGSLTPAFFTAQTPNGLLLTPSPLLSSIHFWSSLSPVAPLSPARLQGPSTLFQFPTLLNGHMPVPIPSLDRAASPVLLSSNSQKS
The conditions noted are these: protein: recombinant; tags: N-terminal GST; dsDNA, one strand shown. An outline of the steps:
as §1

For another experiment, the target named is T7, FEV (Homo sapiens, UniProt Q99581 1-238).
T7 sequence: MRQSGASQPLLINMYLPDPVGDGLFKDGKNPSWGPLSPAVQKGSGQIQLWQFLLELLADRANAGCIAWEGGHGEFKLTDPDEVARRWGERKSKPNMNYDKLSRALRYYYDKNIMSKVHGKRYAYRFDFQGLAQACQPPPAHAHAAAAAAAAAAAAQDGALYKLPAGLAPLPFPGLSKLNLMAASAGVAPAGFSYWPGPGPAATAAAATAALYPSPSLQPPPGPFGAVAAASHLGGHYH
The conditions noted are these: protein: recombinant; tags: N-terminal GST; dsDNA, one strand shown. The method in brief: as §1

The target in a further experiment is ETV5 (Homo sapiens, UniProt P41161 1-510). The following applies: protein: recombinant; tags: N-terminal GST; dsDNA, one strand shown. An outline of the steps: as §1
ETV5, sequence (P41161 whole entry): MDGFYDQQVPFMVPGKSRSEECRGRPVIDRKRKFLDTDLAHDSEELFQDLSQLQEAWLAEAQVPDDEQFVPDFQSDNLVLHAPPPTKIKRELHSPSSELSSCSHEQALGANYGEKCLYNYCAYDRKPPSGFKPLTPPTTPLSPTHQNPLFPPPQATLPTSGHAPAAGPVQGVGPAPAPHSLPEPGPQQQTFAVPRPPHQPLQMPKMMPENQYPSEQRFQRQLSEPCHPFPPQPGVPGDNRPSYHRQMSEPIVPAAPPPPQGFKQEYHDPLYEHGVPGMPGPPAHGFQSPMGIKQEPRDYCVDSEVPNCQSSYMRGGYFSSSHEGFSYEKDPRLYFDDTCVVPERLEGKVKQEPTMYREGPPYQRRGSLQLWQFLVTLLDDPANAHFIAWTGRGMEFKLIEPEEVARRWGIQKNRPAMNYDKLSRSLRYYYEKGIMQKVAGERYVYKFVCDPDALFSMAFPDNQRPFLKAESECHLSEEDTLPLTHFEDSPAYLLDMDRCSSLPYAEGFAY
The target in another experiment is HSF1 (Homo sapiens, UniProt Q00613 1-529). The following applies: protein: recombinant; tags: N-terminal GST; chain copies: 3; dsDNA, one strand shown. An outline of the steps:
as §1

A further experiment addresses T8, SPIC (Homo sapiens, UniProt Q8N5J4 1-248).
T8 sequence: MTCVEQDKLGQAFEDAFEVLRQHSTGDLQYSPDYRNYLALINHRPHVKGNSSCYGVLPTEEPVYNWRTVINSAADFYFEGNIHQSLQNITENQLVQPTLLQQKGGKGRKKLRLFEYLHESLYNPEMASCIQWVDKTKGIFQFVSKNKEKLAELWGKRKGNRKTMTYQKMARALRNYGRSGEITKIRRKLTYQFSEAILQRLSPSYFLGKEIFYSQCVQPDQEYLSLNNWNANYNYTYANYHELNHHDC
The conditions noted are these: protein: recombinant; tags: N-terminal GST; dsDNA, one strand shown. The method in brief: as §1

For the next experiment, the target named is ELF4 (Homo sapiens, UniProt Q99607 1-663). The conditions noted are these: protein: recombinant; tags: N-terminal GST; dsDNA, one strand shown. The method in brief: as §1
ELF4, sequence (Q99607 whole entry): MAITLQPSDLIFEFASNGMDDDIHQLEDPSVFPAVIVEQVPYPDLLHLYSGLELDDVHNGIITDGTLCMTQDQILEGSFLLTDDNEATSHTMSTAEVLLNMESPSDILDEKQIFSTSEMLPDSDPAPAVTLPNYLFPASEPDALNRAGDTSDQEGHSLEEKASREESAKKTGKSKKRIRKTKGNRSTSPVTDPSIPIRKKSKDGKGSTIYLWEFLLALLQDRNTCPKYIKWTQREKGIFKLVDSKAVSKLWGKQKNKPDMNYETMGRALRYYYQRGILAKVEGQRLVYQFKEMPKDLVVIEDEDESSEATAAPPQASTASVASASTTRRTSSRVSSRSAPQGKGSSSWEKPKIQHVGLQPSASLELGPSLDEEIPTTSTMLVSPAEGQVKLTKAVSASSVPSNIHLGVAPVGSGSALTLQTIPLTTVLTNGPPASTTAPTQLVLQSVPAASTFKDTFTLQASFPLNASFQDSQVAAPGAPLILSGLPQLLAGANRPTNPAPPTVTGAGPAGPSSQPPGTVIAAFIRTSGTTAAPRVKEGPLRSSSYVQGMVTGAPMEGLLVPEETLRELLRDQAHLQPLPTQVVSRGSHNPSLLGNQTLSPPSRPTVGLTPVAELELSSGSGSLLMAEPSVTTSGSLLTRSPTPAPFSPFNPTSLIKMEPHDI
The next experiment deals with T9, ELK4 (Homo sapiens, UniProt P28324-2 1-405).
T9 sequence: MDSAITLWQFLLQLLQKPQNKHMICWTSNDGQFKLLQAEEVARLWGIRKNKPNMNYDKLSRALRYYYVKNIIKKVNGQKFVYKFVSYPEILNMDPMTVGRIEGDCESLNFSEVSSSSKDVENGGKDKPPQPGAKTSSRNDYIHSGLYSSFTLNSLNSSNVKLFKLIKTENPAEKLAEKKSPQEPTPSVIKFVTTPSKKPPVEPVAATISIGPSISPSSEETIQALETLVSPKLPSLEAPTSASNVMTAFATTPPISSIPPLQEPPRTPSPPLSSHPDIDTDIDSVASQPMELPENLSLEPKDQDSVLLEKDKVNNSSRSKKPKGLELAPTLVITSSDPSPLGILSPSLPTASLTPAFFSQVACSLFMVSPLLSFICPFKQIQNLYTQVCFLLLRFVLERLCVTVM
The following applies: protein: recombinant; tags: N-terminal GST; dsDNA, one strand shown. An outline of the steps: as §1

The target of the next experiment is T10, ELF3 (Homo sapiens, UniProt P78545 1-371).
T10 sequence: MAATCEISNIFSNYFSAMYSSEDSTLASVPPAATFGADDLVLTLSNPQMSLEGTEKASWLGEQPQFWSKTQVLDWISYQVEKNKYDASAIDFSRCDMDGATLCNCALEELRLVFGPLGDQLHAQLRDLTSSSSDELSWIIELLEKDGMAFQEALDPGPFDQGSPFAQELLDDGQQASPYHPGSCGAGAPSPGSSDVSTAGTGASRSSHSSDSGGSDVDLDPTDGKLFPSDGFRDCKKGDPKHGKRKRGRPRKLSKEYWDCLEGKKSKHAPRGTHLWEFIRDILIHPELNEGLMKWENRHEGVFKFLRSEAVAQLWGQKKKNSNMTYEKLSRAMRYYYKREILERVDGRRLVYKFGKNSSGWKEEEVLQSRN
The following applies: protein: recombinant; tags: N-terminal GST; dsDNA, one strand shown. An outline of the steps: as §1

Another experiment concerns the target CRX (Homo sapiens, UniProt O43186 1-299). The following applies: protein: recombinant; tags: N-terminal GST; dsDNA, one strand shown. An outline of the steps:
as §1

The target of a further experiment is ETV1 (Homo sapiens, UniProt P50549 1-477). The conditions noted are these: protein: recombinant; tags: N-terminal GST; dsDNA, one strand shown. The method in brief: as §1
ETV1, sequence (P50549 whole entry): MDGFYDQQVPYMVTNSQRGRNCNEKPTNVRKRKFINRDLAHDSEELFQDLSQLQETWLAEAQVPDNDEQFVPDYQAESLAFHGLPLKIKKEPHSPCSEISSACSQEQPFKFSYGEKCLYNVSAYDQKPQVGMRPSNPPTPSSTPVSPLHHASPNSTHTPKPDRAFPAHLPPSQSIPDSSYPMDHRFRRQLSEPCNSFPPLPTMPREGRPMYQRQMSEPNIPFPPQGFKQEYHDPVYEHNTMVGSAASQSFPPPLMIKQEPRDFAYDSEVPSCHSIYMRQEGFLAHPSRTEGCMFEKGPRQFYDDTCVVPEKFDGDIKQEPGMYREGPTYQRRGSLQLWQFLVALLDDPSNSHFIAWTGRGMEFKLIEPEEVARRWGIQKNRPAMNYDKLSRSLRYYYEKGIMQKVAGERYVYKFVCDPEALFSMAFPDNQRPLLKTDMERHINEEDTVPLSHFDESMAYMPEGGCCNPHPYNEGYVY

Data on one sequence can be found in publication PMC7862700, “An all-to-all approach to the identification of sequence-specific readers for epigenetic DNA modifications on cytosine”.

CRX, sequence (O43186 whole entry): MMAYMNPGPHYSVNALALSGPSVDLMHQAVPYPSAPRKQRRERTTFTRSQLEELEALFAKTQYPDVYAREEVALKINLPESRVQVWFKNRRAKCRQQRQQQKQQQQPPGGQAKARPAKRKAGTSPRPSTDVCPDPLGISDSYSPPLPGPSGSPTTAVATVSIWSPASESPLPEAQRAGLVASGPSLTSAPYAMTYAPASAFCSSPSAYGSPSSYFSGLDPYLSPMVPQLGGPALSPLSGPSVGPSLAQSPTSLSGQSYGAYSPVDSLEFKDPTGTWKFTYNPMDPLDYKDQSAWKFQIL
ELF1, sequence (P32519 whole entry): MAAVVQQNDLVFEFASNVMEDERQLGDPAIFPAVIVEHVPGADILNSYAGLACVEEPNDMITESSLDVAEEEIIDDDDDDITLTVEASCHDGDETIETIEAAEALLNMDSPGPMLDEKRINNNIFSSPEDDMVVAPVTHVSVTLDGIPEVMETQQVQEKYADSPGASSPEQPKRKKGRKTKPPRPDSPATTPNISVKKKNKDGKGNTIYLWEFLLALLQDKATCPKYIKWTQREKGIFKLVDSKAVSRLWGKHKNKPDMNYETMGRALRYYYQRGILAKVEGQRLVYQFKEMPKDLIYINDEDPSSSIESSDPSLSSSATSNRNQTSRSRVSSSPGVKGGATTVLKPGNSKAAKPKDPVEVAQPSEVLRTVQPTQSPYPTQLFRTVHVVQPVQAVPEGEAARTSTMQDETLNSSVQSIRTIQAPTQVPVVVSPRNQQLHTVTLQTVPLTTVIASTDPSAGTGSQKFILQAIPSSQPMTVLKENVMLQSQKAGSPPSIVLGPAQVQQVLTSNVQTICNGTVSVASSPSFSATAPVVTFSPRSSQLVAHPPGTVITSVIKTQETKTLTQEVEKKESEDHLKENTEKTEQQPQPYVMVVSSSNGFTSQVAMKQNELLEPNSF
HSF1, sequence (Q00613 whole entry): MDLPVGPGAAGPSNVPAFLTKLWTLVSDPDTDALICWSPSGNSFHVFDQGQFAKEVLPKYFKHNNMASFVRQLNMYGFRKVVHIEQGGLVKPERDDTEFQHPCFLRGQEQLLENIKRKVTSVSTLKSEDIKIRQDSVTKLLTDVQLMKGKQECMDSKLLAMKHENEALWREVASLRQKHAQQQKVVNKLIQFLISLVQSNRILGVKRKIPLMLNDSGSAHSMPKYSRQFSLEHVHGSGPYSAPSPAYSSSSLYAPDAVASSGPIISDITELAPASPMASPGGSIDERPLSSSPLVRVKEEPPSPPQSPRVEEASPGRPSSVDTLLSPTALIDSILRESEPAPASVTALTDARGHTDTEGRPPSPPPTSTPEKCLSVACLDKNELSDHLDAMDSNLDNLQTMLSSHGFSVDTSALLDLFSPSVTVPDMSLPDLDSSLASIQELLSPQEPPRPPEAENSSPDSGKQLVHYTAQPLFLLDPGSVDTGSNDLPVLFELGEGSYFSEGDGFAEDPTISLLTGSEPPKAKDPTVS

For the sequence CTTGGC, the binding signal is 1.19 fold enrichment (6-mer frequency, TF over GST control) with FLI1; 1.23 fold enrichment (6-mer frequency, TF over GST control) with ELK1; 1.25 fold enrichment (6-mer frequency, TF over GST control) with GABPA; 1.12 fold enrichment (6-mer frequency, TF over GST control) in the experiment with ERG; 1.14 fold enrichment (6-mer frequency, TF over GST control) with ELF1; 1.22 fold enrichment (6-mer frequency, TF over GST control) with EHF. Moreover, the binding signal in the experiment with SPI1 was 1.18 fold enrichment (6-mer frequency, TF over GST control); with SPIB it was 1.2 fold enrichment (6-mer frequency, TF over GST control); in the experiment with ELK3 it was 1.18 fold enrichment (6-mer frequency, TF over GST control); with FEV, 1.24 fold enrichment (6-mer frequency, TF over GST control); with ETV5, 1.1 fold enrichment (6-mer frequency, TF over GST control); with HSF1 it was 1.03 fold enrichment (6-mer frequency, TF over GST control). Further, the binding signal with SPIC is 1.14 fold enrichment (6-mer frequency, TF over GST control); with ELF4 it was 1.21 fold enrichment (6-mer frequency, TF over GST control); with ELK4, 1.42 fold enrichment (6-mer frequency, TF over GST control); with ELF3, 1.19 fold enrichment (6-mer frequency, TF over GST control); with CRX, 1.03 fold enrichment (6-mer frequency, TF over GST control); with ETV1 it was 1.15 fold enrichment (6-mer frequency, TF over GST control).
